From PubChem BioAssay (EPA / NIEHS) come the findings set out here.

The source made the active and inactive calls. The calls were made as follows: active = hit-call score of the fitted dose curve at least 0.9, where 1 is the maximum; inactive = score below 0.9.

Read-out in one experiment: Matrix Metallopeptidase 1 (MMP1), MMP1 (gene 4312)
The experiment is described as follows: BSK_hDFCGF_MMP1: BioMAP Diversity Plus: hDFCGF Assay for Matrix Metallopeptidase 1 (MMP1) Biomarker Activity (AID 2283064). The conditions noted are these: primary human foreskin fibroblasts; actives raise or lower the signal. In outline: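 MMP1 levels quantified by ELISA 24 h after dosing human dermal fibroblast cultures, with parallel SRB total-protein staining for overt cytotoxicity. Data fitted in both directions against DMSO baseline.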
Take `Cc1ncc(CO)c(CO)c1O`: the result was inactive.
What is called AC50 is the midpoint of the concentration-response curve, whichever way the signal moves. For the molecule `CN(C)C(=O)C1(N2CCCCC2)CCN(CC[C@@]2(c3ccc(Cl)c(Cl)c3)CN(C(=O)c3ccccc3)CCO2)CC1`, the AC50 was 29.2 µM (active).
Consider `CCCCCCCCCC(=O)O`, for which the outcome was inactive.
As to `O=C(O)c1ccccc1C(=O)OCc1ccccc1`, the result was inactive.
For `OCCO`, the outcome was inactive.
`CC1(C)NC(=O)N(c2ccc([N+](=O)[O-])c(C(F)(F)F)c2)C1=O`: the outcome was inactive.

Read-out in a further experiment: Vascular cell adhesion molecule 1 (VCAM1), VCAM1 (gene 7412)
The experiment is described as follows: BSK_hDFCGF_VCAM1: BioMAP Diversity Plus: hDFCGF Assay for Vascular cell adhesion molecule 1 (VCAM1) Biomarker Activity (AID 2283065).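 As to AC50: VCAM-1 protein level quantified by ELISA after 24 h chemical exposure.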 The conditions noted are these: primary human foreskin fibroblasts; actives raise or lower the signal. An outline of the steps: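 ELISA read-out of VCAM-1 on human skin fibroblasts, 24 h post-dose; gain or loss of signal fitted bidirectionally against DMSO baseline.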
`C[C@]12CC[C@@H]3c4ccc(O)cc4CC[C@H]3[C@@H]1CC[C@H]2O`: the half-maximal activity concentration (AC50) was 15.4 µM (active).
As to `O=c1ccc2ccccc2o1`, the result was inactive.
`Clc1ccccc1C(c1ccccc1)(c1ccccc1)n1ccnc1`: the AC50 was 8.14 µM (active).
In the case of `CCCOC(=O)c1cc(O)c(O)c(O)c1`, the result was inactive.
Regarding `COc1ccc2cc(S(=O)(=O)N[C@H](CC(=O)N[C@H](Cc3ccc(CN4[C@H](C)CCC[C@@H]4C)cc3)C(=O)N(C)C(C)C)c3ccc4c(c3)OCO4)ccc2c1`, the AC50 was 32.1 µM (active).
For `CN(C)c1ccc(C(=C2C=CC(=[N+](C)C)C=C2)c2ccc(N(C)C)cc2)cc1`, the AC50 was 3.25 µM (active).
In the case of `O=c1c(-c2ccc(O)cc2)coc2cc(O)cc(O)c12`, the outcome was inactive.
Still for that read-out and setting: to `O=C=NCCCCCCN=C=O` belongs “inactive”.
On to `O=C1c2ccccc2C(=O)N1CCc1noc(-c2ccc(CN3CCCCCC3)s2)n1`, for which the outcome was inactive.
Turning to `Cc1c2ccccc2c(C)c2c1ccc1ccccc12`, the AC50 was 3.97 µM (active).
On to `O=C(O)Cc1cc(I)c(Oc2ccc(O)c(I)c2)c(I)c1`, for which the outcome was inactive.
Same read-out and setting: next, `O=C(OCCCCCCOC(=O)c1ccccc1)c1ccccc1`: “inactive”; `CCN(CC)C(=O)c1cc(S(=O)(=O)Cc2ccccc2)c(N2CCC(c3ccccc3)CC2)cc1N(CC)CCN(C)C`: “inactive”.
The same measure, in the same setting: next, `c1ccc2n[nH]nc2c1`: “inactive”; `c1ccc(C[n+]2cccc3ccccc32)cc1`: “inactive”.
Regarding `CC(=O)N1CCN(c2ccc(OC[C@H]3CO[C@](Cn4ccnc4)(c4ccc(Cl)cc4Cl)O3)cc2)CC1`, the AC50 was 35.5 µM (active).
Consider `CCCCCCCCOc1ccc(C(=O)c2ccccc2)c(O)c1`, for which the outcome was inactive.
Take `CCCC(=O)OCCC(C)C`: the result was inactive.
For the molecule `COCC(C)OCC(C)OCC(C)O` (centres undefined), the outcome was inactive.
The same measure, in the same setting: next, `CCCCCc1ccc(N)cc1`: “inactive”.
Turning to `c1ccc2ccccc2c1`, the outcome was inactive.
In the case of `Cc1cc(F)ccc1-c1cc(N2CC[C@@H](O)[C@H]2CO)ncc1N(C)C(=O)C(C)(C)c1cc(C(F)(F)F)cc(C(F)(F)F)c1`, the AC50 was 12.6 µM (active).
Turning to `CC(C)(C)c1cc(/C=C2\SC(N)=NC2=O)cc(C(C)(C)C)c1O`, the AC50 is 15.6 µM (active).
Regarding `Cc1cc2c(cc1C(F)(F)F)N(C(=O)Nc1ccc(Oc3cccnc3C)nc1)CC2`, the result was inactive.
Same read-out and setting: next, `Oc1ccc2ccccc2c1`: “inactive”; `CC[C@H](NC(=O)c1cc(F)ccc1NS(=O)(=O)c1cccc2cccnc12)c1ccccc1`: “inactive”.
As to `O=C(Nc1ccc(Cl)cc1)Nc1ccc(Cl)c(Cl)c1`, the AC50 was 0.47 µM (active).
Regarding `O=C(O)Cn1c(=O)n(Cc2ccc(Br)cc2F)c(=O)c2ccc(Cl)cc21`, the outcome was inactive.
On to `NC(=O)c1nc(-c2cccc(-c3cc(F)ccc3OCC(F)(F)C(F)(F)F)c2)n[nH]1`, for which the AC50 was 35.1 µM (active).
For the molecule `Cc1ncc(CO)c(CO)c1O`, the outcome was inactive.
In the case of `CN(C)C(=O)C1(N2CCCCC2)CCN(CC[C@@]2(c3ccc(Cl)c(Cl)c3)CN(C(=O)c3ccccc3)CCO2)CC1`, the AC50 was 14.9 µM (active).
Turning to `CCCCCCCCCC(=O)O`, the result was inactive.
For the molecule `O=C(O)c1ccccc1C(=O)OCc1ccccc1`, the result was inactive.
Still for that read-out and setting: to `OCCO` belongs “inactive”; to `CC1(C)NC(=O)N(c2ccc([N+](=O)[O-])c(C(F)(F)F)c2)C1=O`, “inactive”.

Read-out in the next experiment: Plasminogen activator inhibitor-1 (PAI1), SERPINE1 (gene 5054)
Put plainly: BSK_hDFCGF_PAI1: BioMAP Diversity Plus: hDFCGF Assay for Plasminogen activator inhibitor-1 (PAI1) Biomarker Activity (AID 2283066). The conditions noted are these: primary human foreskin fibroblasts; actives raise or lower the signal. In outline: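 PAI-1 levels in human dermal foreskin fibroblasts were quantified by ELISA 24 h after dosing, with gain or loss analysed against DMSO. Overt cytotoxicity was checked by sulforhodamine B total-protein staining in parallel cultures.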
As for `C[C@]12CC[C@@H]3c4ccc(O)cc4CC[C@H]3[C@@H]1CC[C@H]2O`, the result was inactive.
Consider `O=c1ccc2ccccc2o1`, for which the result was inactive.
Same read-out and setting: to `Cc1cccc2ccccc12` belongs “inactive”.
`Clc1ccccc1C(c1ccccc1)(c1ccccc1)n1ccnc1`: the AC50 is 5.57 µM (active).
For the molecule `CCCOC(=O)c1cc(O)c(O)c(O)c1`, the outcome was inactive.
With `COc1ccc2cc(S(=O)(=O)N[C@H](CC(=O)N[C@H](Cc3ccc(CN4[C@H](C)CCC[C@@H]4C)cc3)C(=O)N(C)C(C)C)c3ccc4c(c3)OCO4)ccc2c1`, the AC50 was 26 µM (active).
Take `CN(C)c1ccc(C(=C2C=CC(=[N+](C)C)C=C2)c2ccc(N(C)C)cc2)cc1`: the AC50 was 1.54 µM (active).
In the case of `O=c1c(-c2ccc(O)cc2)coc2cc(O)cc(O)c12`, the AC50 is 20 µM (active).
For `O=C=NCCCCCCN=C=O`, the result was inactive.
The same measure, in the same setting: next, `O=C1c2ccccc2C(=O)N1CCc1noc(-c2ccc(CN3CCCCCC3)s2)n1`: “inactive”.
Take `Cc1c2ccccc2c(C)c2c1ccc1ccccc12`: the AC50 is 10.1 µM (active).
On the same count and under the same terms, next, `O=C(O)Cc1cc(I)c(Oc2ccc(O)c(I)c2)c(I)c1`: 10.4 µM (active).
Consider `CN1C(=O)CC[C@H]1c1cccnc1`, for which the outcome was inactive.
The same measure, in the same setting: to `O=C(OCCCCCCOC(=O)c1ccccc1)c1ccccc1` belongs “inactive”.
On to `CCN(CC)C(=O)c1cc(S(=O)(=O)Cc2ccccc2)c(N2CCC(c3ccccc3)CC2)cc1N(CC)CCN(C)C`, for which the AC50 was 4.69 µM (active).
On to `c1ccc2n[nH]nc2c1`, for which the result was inactive.
The same measure, in the same setting: next, `c1ccc(C[n+]2cccc3ccccc32)cc1`: “inactive”.
For the molecule `CC(=O)N1CCN(c2ccc(OC[C@H]3CO[C@](Cn4ccnc4)(c4ccc(Cl)cc4Cl)O3)cc2)CC1`, the AC50 was 34.2 µM (active).
As for `CCCCCCCCOc1ccc(C(=O)c2ccccc2)c(O)c1`, the result was inactive.
Same read-out and setting: next, `CCCC(=O)OCCC(C)C`: “inactive”.
Still for that read-out and setting: next, `COCC(C)OCC(C)OCC(C)O` (centres undefined): “inactive”.
For `CCCCCc1ccc(N)cc1`, the result was inactive.
Take `c1ccc2ccccc2c1`: the outcome was inactive.
As to `Cc1cc(F)ccc1-c1cc(N2CC[C@@H](O)[C@H]2CO)ncc1N(C)C(=O)C(C)(C)c1cc(C(F)(F)F)cc(C(F)(F)F)c1`, the AC50 is 11.3 µM (active).
On the same count and under the same terms, next, `CC(C)(C)c1cc(/C=C2\SC(N)=NC2=O)cc(C(C)(C)C)c1O`: 20 µM (active).
On to `Cc1cc2c(cc1C(F)(F)F)N(C(=O)Nc1ccc(Oc3cccnc3C)nc1)CC2`, for which the outcome was inactive.
As for `Oc1ccc2ccccc2c1`, the outcome was inactive.
Take `CC[C@H](NC(=O)c1cc(F)ccc1NS(=O)(=O)c1cccc2cccnc12)c1ccccc1`: the result was inactive.
For the molecule `O=C(Nc1ccc(Cl)cc1)Nc1ccc(Cl)c(Cl)c1`, the AC50 is 0.7 µM (active).
Take `O=C(O)Cn1c(=O)n(Cc2ccc(Br)cc2F)c(=O)c2ccc(Cl)cc21`: the result was inactive.
Regarding `NC(=O)c1nc(-c2cccc(-c3cc(F)ccc3OCC(F)(F)C(F)(F)F)c2)n[nH]1`, the AC50 is 32.8 µM (active).
Turning to `OC12N=C(c3ccccc3)SC1Cc1cc(Cl)ccc12` (centres undefined), the outcome was inactive.
In the case of `Cc1ncc(CO)c(CO)c1O`, the outcome was inactive.
Consider `CN(C)C(=O)C1(N2CCCCC2)CCN(CC[C@@]2(c3ccc(Cl)c(Cl)c3)CN(C(=O)c3ccccc3)CCO2)CC1`, for which the AC50 is 12.3 µM (active).
Consider `CCCCCCCCCC(=O)O`, for which the outcome was inactive.
On the same count and under the same terms, to `O=C(O)c1ccccc1C(=O)OCc1ccccc1` belongs “inactive”; to `OCCO`, “inactive”.
Still for that read-out and setting: next, `CC1(C)NC(=O)N(c2ccc([N+](=O)[O-])c(C(F)(F)F)c2)C1=O`: “inactive”.
